Results filed as inconclusive are left out. A number with no mark means an inactive call. Activity calls are given as the source filed them. Calls follow the shape of the dose curve; as a rule, active = well fitted inhibition curve with a large enough effect; inconclusive = small, poorly fitted or top-dose-only effect; inactive = no such curve, though single readings can be large or run the other way.
molecular target: Luciferin 4-monooxygenase (Photinus pyralis) (UniProt P08659); assay: FLuc inhibitory activity for the follow-up compounds in a biochemical assay with an in-house formulation of detection reagent; settings: purified FLuc, luminescence; series mostly up to 25.6 µM; activity change, negative = inhibition: at the top concentration
Sequence (P08659 whole entry, looked up): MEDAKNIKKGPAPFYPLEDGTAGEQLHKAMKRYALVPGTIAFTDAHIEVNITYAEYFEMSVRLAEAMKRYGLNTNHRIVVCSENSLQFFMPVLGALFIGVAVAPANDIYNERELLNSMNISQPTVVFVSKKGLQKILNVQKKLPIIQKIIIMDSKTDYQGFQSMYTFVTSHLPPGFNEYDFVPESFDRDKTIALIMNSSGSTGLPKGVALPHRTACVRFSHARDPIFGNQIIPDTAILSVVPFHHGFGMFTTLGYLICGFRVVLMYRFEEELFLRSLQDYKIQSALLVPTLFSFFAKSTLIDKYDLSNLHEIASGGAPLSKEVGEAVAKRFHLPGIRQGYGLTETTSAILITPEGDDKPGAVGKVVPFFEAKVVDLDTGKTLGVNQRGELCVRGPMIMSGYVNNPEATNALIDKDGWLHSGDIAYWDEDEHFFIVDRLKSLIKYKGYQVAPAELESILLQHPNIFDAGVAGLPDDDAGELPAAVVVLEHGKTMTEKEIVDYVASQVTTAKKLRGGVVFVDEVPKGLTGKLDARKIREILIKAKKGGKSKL
Text: NCGC Assay Overview: Firefly (Photinus pyralis) luciferase is one of the most commonly used transcriptional reporters. It is considered one of the more dynamically responsive reporters - that is, responsive to changes in reporter transcription - as it requires no post-translational modifications and is enzymatically active directly after protein synthesis (Wood, 1998). With no endogenous expression in mammalian cells and without the requirement of external excitation, it offers very little background signal, thus generally providing excellent signal to background for most assays. Previous profiling work to determine the prevalence of compounds that affect FLuc enzymatic activity (PubChem AID 411) identified that ~3% of the MLSMR library (then at ~72K) inhibited FLuc (Auld et al., 2008). […] Of the compounds identified in this profile that inhibited FLuc, 151 compounds were selected for further analysis, in an effort to better understand their mode of inhibiting FLuc. The assay described here was to determine the activity of the compounds in a FLuc assay that used an in-house formulation of detection reagent.
NCGC Assay Protocol Summary: Reagents: 300mM Tris-HCl, 300mM Trizma base, 300mM MgCl, 1% Triton-X100, 5mM DTT, 500uM Coenzyme A trilithium salt (Sigma #C3019),450uM ATP (Sigma #A7699), 1mM D-luciferin sodium salt monohydrate (Biosynth #L8240); 10nM P. pyralis luciferase (Sigma #L9506) Control compounds used were two known firefly luciferase inhibitors (3-(5-(3-chlorophenyl)-1,2,4-oxadiazol-3-yl)benzoic acid and 5-(2-fluorophenyl)-3-phenyl-1,2,4-oxadiazole), and DMSO. Assay Summary: Six microliters of buffer containing firefly luciferase (final concentrations: 50mM Tris acetate, 10nM P. pyralis luciferase) are dispensed into each well of a Greiner white, solid-bottom 1536-well format plate using a flying reagent dispenser (FRD). These assay plates were then treated with 23nL of compound or DMSO using a Kalypsys pin tool, which allows for delivery of a 12-point intraplate titration of each compound to the assay plate (quantitative HTS), with final compound concentrations ranging from approximately ~25uM to 0.1nM. Three microliters of 3X in-house detection reagent was then delivered by FRD to each well (final concentrations in assay: 300mM Tris-HCl, 300mM Trizma base, 300mM MgCl, 1% Triton-X100, 5mM DTT, 500uM Coenzyme A trilithium salt, 450uM ATP, 1mM D-luciferin sodium salt monohydrate). Luciferase activity was then measured using a ViewLux CCD imager (PerkinElmer), with an average exposure time of 2-30 seconds (2X binning, medium/high gain).

Row | SMILES | activity change, negative = inhibition | Potency
1 | CC(=O)Oc1ccc(C(=O)Nc2ccccc2C(=O)Nc2cccc(C(=O)O)c2)cc1 | -11.8% | –
2 | CCOc1ccc2nc(NC(=O)c3ccccc3)sc2c1 | – | 6.19 µM (active)
3 | O=C(Nc1ccccc1-c1nc2ccccc2s1)c1cccnc1 | -17.1% | –
4 | Cc1ccc2sc(-c3ccc(NC(=O)c4cc(-n5cnnc5)ccc4Cl)cc3)nc2c1 | 43.4% | –
5 | COc1ccc(CC(=O)Nc2cccc(C(=O)Nc3ccccc3C(=O)O)c2)cc1OC | 6.03% | –
6 | COc1cc(C(=O)Nc2cc(C)c(O)c(-c3nc4ccccc4s3)c2)cc(OC)c1OC | -8.7% | –
7 | O=C(O)c1ccc(NC(=O)c2ccccc2NC(=O)c2cccc(Br)c2)cc1 | -13.3% | –
8 | O=C(Nc1ccccc1C(=O)O)c1cccc(NC(=O)c2ccco2)c1 | -15.2% | –
9 | COc1ccc(-c2nc3ccccc3s2)cc1O | – | 2.46 µM (active)
10 | Cc1ccc(S(=O)(=O)N2CCN(C(=O)c3ccccc3-c3nc4ccccc4s3)CC2)c(C)c1 | 15.4% | –
11 | CC(C)(C)NC(=O)c1ccccc1-c1nc2ccccc2s1 | 16.5% | –
12 | O=C(O)c1cccc(NC(=O)c2cccc(S(=O)(=O)Nc3cccc(F)c3)c2)c1 | -12% | –
13 | COc1ccc(C(=O)Nc2ccccc2C(=O)Nc2ccccc2C(=O)O)cc1 | -25.8% | –
14 | CCn1c(C)nc2cc(-c3nc4n(n3)Cc3ccccc3-4)ccc21 | – | 0.155 µM (active)
15 | O=C(Nc1c(Cl)cc(Cl)cc1-c1nc2ccccc2s1)c1ccc(Br)o1 | – | 13.8 µM (active)
16 | O=C(O)c1cccc(NC(=O)c2cccc(S(=O)(=O)N3CCCCC3)c2)c1 | -2.55% | –
17 | O=C(O)c1cccc(NC(=O)c2ccccc2NC(=O)c2ccccc2F)c1 | -13.8% | –
18 | O=C(COC(=O)c1ccccc1[N+](=O)[O-])c1ccc2c(c1)OCO2 | – | 0.0619 µM (active)
19 | CN(C)S(=O)(=O)c1ccc(C(=O)Nc2ccccc2C(=O)O)cc1 | -6.75% | –
20 | Cc1c(C)c2ccc(OCC(=O)Nc3ccccn3)c(C)c2oc1=O | – | 0.0874 µM (active)

Row | SMILES | activity change, negative = inhibition | Potency
21 | CCOc1c(Cl)cc(C(=O)Nc2ccccc2C(=O)O)cc1Cl | -14.5% | –
22 | Nc1ccc(-c2nc3ccc(C(=O)O)cc3s2)cc1 | – | 5.51 µM (active)
23 | Cc1ccc2nc(-c3ccc(N)cc3)sc2c1 | – | 4.91 µM (active)
24 | CCOc1ccc2nc(NC(=O)Cc3cccs3)sc2c1 | -13.3% | –
25 | Cc1ccc(C(=O)Nc2ccc(C(=O)O)cc2)cc1S(=O)(=O)Nc1ccccc1 | -13.9% | –
26 | Cc1c(NC(=O)C(C)(C)C)cccc1-c1nc2ccccc2s1 | 2.61% | –
27 | O=C(O)c1ccc(NC(=O)c2cccc(C(=O)Nc3ccc(C(=O)O)cc3)c2)cc1 | -13.4% | –
28 | COc1ccc(CC(=O)Nc2ccc(-c3nc4ccccc4s3)c(C)c2)cc1 | – | 11 µM (active)
29 | Nc1ccc(-c2nc3cc(N)ccc3s2)cc1 | – | 8.74 µM (active)
30 | Cc1c(NS(C)(=O)=O)cccc1-c1nc2ccccc2s1 | 4.59% | –
31 | CC(=O)Oc1ccc(C(=O)Nc2ccccc2C(=O)Nc2ccc(C(=O)O)cc2)cc1 | -24.4% | –
32 | O=C(Cc1ccc(Cl)cc1)Nc1cccc(C(=O)Nc2ccccc2C(=O)O)c1 | 9.02% | –
33 | COc1cc(OC)cc(C(=O)Nc2ccccc2-c2nc3ccccc3s2)c1 | -6.18% | –
34 | O=C(Nc1ccc(-c2nc3ccccc3s2)cc1)C1=COCCO1 | – | 2.46 µM (active)
35 | COc1ccc2nc(NC(=O)c3ccco3)sc2c1 | – | 6.94 µM (active)
36 | O=C(O)c1cccc(NC(=O)c2ccc(COc3ccc(Cl)cc3)cc2)c1 | 7.3% | –
37 | O=C(Nc1ccccc1C(=O)O)c1cccc(NC(=O)c2ccc(Br)o2)c1 | -16.6% | –
38 | COc1cc(OC)cc(C(=O)Nc2ccc(-c3nc4ccccc4s3)c(C)c2)c1 | -18.6% | –
39 | COc1ccc2nc(NC(=O)C3CCN(S(=O)(=O)c4cccnc4)CC3)sc2c1 | 26.7% | –
40 | O=C(Nc1ccccc1C(=O)O)c1cc(S(=O)(=O)NCc2ccccc2)ccc1Cl | -17.5% | –

Source: PubChem BioAssay AID602475 (National Center for Advancing Translational Sciences (NCATS), 2012)
